Records with an inconclusive call do not appear. Values without a mark were called inactive. The source made the active and inactive calls. Calls come from the whole dose curve; as a rule, active = well fitted cell-killing curve with a large enough effect; inconclusive = small, poorly fitted or top-dose-only effect, or effect the other way; inactive = no such curve, though single readings can be large or run the other way.
Assay: Quantitative High-Throughput drug screen in 47 multiple myeloma cell lines against the NCATS MIPE library collection: KMS26_JCRB cell viability assay (AID 1918975); note: nearly all actives have a fitted effect of over 45% in size
Details: KMS26 myeloma cells viability, CellTiter-Glo ATP, 48 h; series mostly up to 45.8 µM; viability (% of DMSO): at the top concentration
Text: PI: Beverly A. Mock Ph.D.
Laboratory of Cancer Biology and Genetics,
Center for Cancer Research, National Cancer Institute,
National Institute of Health, Bethesda, Maryland
Drug resistance and disease progression are common in multiple myeloma (MM) patients, underscoring the need for new therapeutic combinations. […] We hypothesized that effective combinations would reduce MYC expression and enhance p16 activity. […] These preclinical data identify potentially useful drug combinations for evaluation in drug-resistant MM and reveal potential mechanisms of combined drug sensitivity.
Described herein is the primary MIPE qHTS used to cherrypick compounds. Validated compounds were then further tested for potential synergistic activiy.
[1] Peat TJ, Gaikwad SM, Dubois W, Gyabaah-Kessie N, Zhang S, Gorjifard S, Phyo Z, Andres M, Hughitt VK, Simpson RM, Miller MA, Girvin AT, Taylor A, Williams D, D'Antonio N, Zhang Y, Rajagopalan A, Flietner E, Wilson K, Zhang X, Shinn P, Klumpp-Thomas C, McKnight C, Itkin Z, Chen L, Kazandijian D, Zhang J, Michalowski AM, Simmons JK, Keats J, Thomas CJ, Mock BA. Drug combinations identified by high-throughput screening promote cell cycle transition and upregulate Smad pathways in myeloma. Cancer Lett. 2023 Aug 1;568:216284. doi: 10.1016/j.canlet.2023.216284. Epub 2023 Jun 24. PMID: 37356470; PMCID: PMC10408729.
SEQUENCE No. (e.g., 1, 2, 3, etc.); […] (e.g., Cells, Incubation, Reagent, etc.); VALUE and DESCRIPTION.
1; Cells; 5 uL; white, solid bottom 1536-well Greiner assay plate.
2; Compounds; 23 nL; Kalypsis pin tool (Wako USA) equipped with a 1536-well pin head to transfer to the assay plates.
3; Incubation; 48 hours; 37C incubation.
4; Reagent;5uL; CellTiter Glo (Promega).
5; Detector; 425V; Luminescence; Viewlux PerkinElmer.
NOTES (numbers refer to Sequence numbers above)
1. The cell-based screening methods employed in this study were like those previously published. Briefly, the corresponding myeloma cell lines were screened in 1,536-well plates with 500 cells, 5-uL per well for inhibition of cell viability (assessed by measuring ATP levels with CellTiterGlo).
2. NCATS MIPE 4.0 library of approved and investigational drugs were added using the Kalypsis pin tool. Wells treated with DMSO only for 100% viability and media only wells for 0% viability were used as controls.
3. The assay plates were covered and incubated for 48 hours in a 37C, 5% CO2 incubator with controlled humidity.
4. After 48 hours, CellTilter-GloTM luminescent substrate mix (Promega) reagent was added to the assay plate and plates we incubated for 5 min at room temperature.
5. Signal was measured as median relative luminescence units on a ViewLux (PerkinElmer) multiplate reader.
[1] Heske CM, Davis MI, Baumgart JT, Wilson K, Gormally MV, Chen L, Zhang X, Ceribelli M, Duveau DY, Guha R, Ferrer M, Arnaldez FI, Ji J, Tran HL, Zhang Y, Mendoza A, Helman LJ, Thomas CJ. Matrix Screen Identifies Synergistic Combination of PARP Inhibitors and Nicotinamide Phosphoribosyltransferase (NAMPT) Inhibitors in Ewing Sarcoma. Clin Cancer Res. 2017 Dec 1;23(23):7301-7311. doi: 10.1158/1078-0432.CCR-17-1121. Epub 2017 Sep 12. PMID: 28899971; PMCID: PMC6636827.
Potency is the fitted concentration of half-maximal effect.

SMILES	viability (% of DMSO)	Potency
O=C(CO)N1CCC(c2[nH]nc(-c3ccc(Cl)cc3)c2-c2ccncn2)CC1	146%	–
Clc1ccc(COC(Cn2ccnc2)c2ccc(Cl)cc2Cl)c(Cl)c1 (stereo not given)	–	23.5 µM (active)
C[C@@H]1CC=CC=CC=CC=C[C@@H](O[C@@H]2O[C@H](C)[C@@H](O)[C@H](N)[C@H]2O)C[C@@H]2O[C@](O)(C[C@@H](O)C[C@@H]3O[C@@H]3C=CC(=O)O1)C[C@H](O)[C@@H]2C(=O)O	91.7%	–
CCOC(=O)N1c2ccc(C(F)(F)F)cc2[C@@H](N(Cc2cc(C(F)(F)F)cc(C(F)(F)F)c2)C(=O)OC)C[C@H]1CC	–	3.32 µM (active)
CCC(=C(c1ccc(O)cc1)c1ccc(OCCNC)cc1)c1ccccc1	–	26.4 µM (active)
CC[C@H](CC#N)OC(=O)N[C@@H](C)c1cccc(NC(=O)Nc2ccc(-c3cnco3)c(OC)c2)c1	–	20.9 µM (active)
CCCCC(F)(F)[C@@]1(O)CC[C@H]2[C@H](CC(=O)[C@@H]2CCCCCCC(=O)O)O1	121%	–
C[C@H]1COC2=C1C(=O)C(=O)c1c2ccc2c1CCCC2(C)C	–	29.6 µM (active)
Cc1nc(NC(=O)N2CCC[C@@H]2C(N)=O)sc1-c1csc(C(C)(C)C)n1	–	1.18 µM (active)
Cc1ccccc1-n1c(Cn2nc(-c3cccc(O)c3)c3c(N)ncnc32)nc2cccc(C)c2c1=O	–	11.8 µM (active)
CN(C)c1ccc(-c2nc3ncc(Cl)c(N4CCN(CC(=O)Nc5nccs5)CC4)c3[nH]2)cc1	–	5.9 µM (active)
COc1cc(F)c(C(C)C)cc1-c1ccc(C(F)(F)F)cc1CN1C(=O)O[C@H](c2cc(C(F)(F)F)cc(C(F)(F)F)c2)[C@@H]1C	119%	–
O[C@@H](COc1cccc2ncccc12)CN1CCN(C2c3ccccc3[C@@H]3[C@H](c4ccccc42)C3(F)F)CC1 (stereo not given in full)	–	20.9 µM (active)
CS(=O)(=O)c1ccc(C2=C(c3ccccc3)C(=O)OC2)cc1	118%	–
CC1(C)[C@H]2CC[C@]3(C)[C@@H](C(=O)C=C4[C@@H]5C[C@@](C)(C(=O)O)CC[C@]5(C)CC[C@]43C)[C@@]2(C)CC[C@@H]1O	112%	–
CC(C)c1c(C(=O)Nc2ccccc2)c(-c2ccccc2)c(-c2ccc(F)cc2)n1CC[C@H](O)C[C@@H](O)CC(=O)O	91.7%	–
Cc1ccccc1C(=O)c1ccc(Nc2ccc(Br)cc2N)cc1Cl	–	5.26 µM (active)
CCN1C[C@H](C)n2c(c(O)c3c(=O)n(Cc4ccc(F)c(Cl)c4)nc(C(=O)NC)c32)C1=O	107%	–
Cn1c(=O)c(Oc2ccc(F)cc2F)cc2cnc(NC3CCOCC3)nc21	138%	–
C[C@@H](O)[C@H]1C(=O)N2C(C(=O)OCOC(=O)C(C)(C)C)=C(SC3CN(C4=NCCS4)C3)[C@H](C)[C@H]12	112%	–

SMILES	viability (% of DMSO)	Potency
CN(C(Cc1ccc(OS(=O)(=O)c2cccc3cnccc23)cc1)C(=O)N1CCN(c2ccccc2)CC1)S(=O)(=O)c1cccc2cnccc12 (stereo not given)	–	14.8 µM (active)
CCOC(=O)[C@H](CCc1ccccc1)N[C@@H](C)C(=O)N1CCCC1C(=O)O (stereo not given in full)	138%	–
NC(=O)c1ncn([C@@H]2O[C@H](CO)[C@@H](O)[C@@H]2O)n1	149%	–
Nc1[nH]nc2nnc(-c3c(-c4ccccc4)nn4ccccc34)cc12	126%	–
COC(=O)Nc1ccc(-c2nc(N3CCOCC3)c3cnn(C4CCN(C(=O)OC)CC4)c3n2)cc1	–	1.66 µM (active)
C[C@H]1[C@H](O)O[C@@H]2O[C@@]3(C)CC[C@@H]4[C@H](C)CC[C@@H]1[C@@]24OO3	–	10.5 µM (active)
Nc1ccc(-c2ccc3ncc4ccc(=O)n(-c5cccc(C(F)(F)F)c5)c4c3c2)cn1	–	0.0296 µM (active)
O=S(=O)(O)c1ccc2cc(N=Nc3cc(S(=O)(=O)O)c4cccnc4c3O)ccc2c1	–	20.9 µM (active)
OC[C@H]1O[C@@H](O[C@H]2[C@@H](O)[C@@](O)(CO)O[C@@H]2CO)[C@H](O)[C@@H](O)[C@@H]1O	98.5%	–
CN(C)S(=O)(=O)c1ccc2c(c1)C(=Cc1cc3c([nH]1)CCCC3)C(=O)N2	–	2.35 µM (active)
COc1ccc(-c2ccc3ncc4c(c3c2)n(-c2ccc(N3CCNCC3)c(C(F)(F)F)c2)c(=O)n4C)cn1	–	0.0083 µM (active)
C[C@@H]1C[C@H]2[C@@H]3CCC4=CC(=O)C=C[C@]4(C)[C@@]3(F)[C@@H](O)C[C@]2(C)[C@@]1(O)C(=O)CO	102%	–
CC(NCCc1ccc(O)cc1)C(O)c1ccc(O)cc1 (stereo not given)	109%	–
CSc1cccc(Nc2ncc3cc(-c4c(Cl)cccc4Cl)c(=O)n(C)c3n2)c1	–	9.35 µM (active)
COc1c(C)c2c(c(O)c1CC=C(C)CCC(=O)OCCN1CCOCC1)C(=O)OC2	109%	–
COc1ccc(-c2cc3nccn3c(Nc3ncccc3C(N)=O)n2)cc1OC	–	10.5 µM (active)
CCC(=C(CC)c1ccc(O)cc1)c1ccc(O)cc1	–	13.2 µM (active)
c1ccc(-c2oc3ncnc(NC[C@@H]4CCCO4)c3c2-c2ccccc2)cc1	–	18.7 µM (active)
O=C(Nc1cccc(Cl)c1)Nc1ncc(CCNc2ncnc3ccsc23)s1	–	2.64 µM (active)
O=S(=O)(NCCNCC=Cc1ccc(Br)cc1)c1cccc2cnccc12	–	13.2 µM (active)
